Test results: the supplement of paper PMC11732987, “Enantioselective OTUD7B fragment discovery through chemoproteomics screening and high-throughput optimisation” (Communications Chemistry, 2025)

How the values were obtained:
Assay in all cases: log2 ratio of Biotin-Ahx-Ub-VS probe labelling (fragment/DMSO); higher = less target engagement (more negative = stronger competition), active = hit call of the paper (q ≤ 0.05, log2 ratio ≤ -1)
Details in all cases: compound concentration: 200 uM; treatment time: 3 h
OTUD6B = target: T1, OTUD6B (UniProt Q8N6M0)
T1 sequence (whole entry): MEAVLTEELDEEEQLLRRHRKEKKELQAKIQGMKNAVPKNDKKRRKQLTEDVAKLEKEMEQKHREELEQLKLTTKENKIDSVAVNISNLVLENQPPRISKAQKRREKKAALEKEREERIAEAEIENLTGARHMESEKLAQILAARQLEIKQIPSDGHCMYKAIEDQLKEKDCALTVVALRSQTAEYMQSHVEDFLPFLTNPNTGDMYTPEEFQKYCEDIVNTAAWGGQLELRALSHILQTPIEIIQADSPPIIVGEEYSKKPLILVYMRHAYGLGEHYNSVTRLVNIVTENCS
In short: (§1)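 HEK293T lysate, 495 µg per sample in Tris/CHAPS/IGEPAL buffer with protease inhibitors, was treated in triplicate with fragment at 200 µM or vehicle for 3 h and then with Biotin-Ahx-Ub-VS at 0.5 µM final for 1 h. Labelled DUBs were NeutrAvidin-enriched, digested with LysC and trypsin, and run by diaPASEF LC-MS/MS. Spectronaut label-free quantities were global-median-normalised, and values are average log2 fragment/vehicle ratios by unpaired t-test on proteins with ≥2 unique peptides.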

OTUD7B = target: T2, OTUD7B (UniProt Q6GQQ9)
T2 sequence (whole entry): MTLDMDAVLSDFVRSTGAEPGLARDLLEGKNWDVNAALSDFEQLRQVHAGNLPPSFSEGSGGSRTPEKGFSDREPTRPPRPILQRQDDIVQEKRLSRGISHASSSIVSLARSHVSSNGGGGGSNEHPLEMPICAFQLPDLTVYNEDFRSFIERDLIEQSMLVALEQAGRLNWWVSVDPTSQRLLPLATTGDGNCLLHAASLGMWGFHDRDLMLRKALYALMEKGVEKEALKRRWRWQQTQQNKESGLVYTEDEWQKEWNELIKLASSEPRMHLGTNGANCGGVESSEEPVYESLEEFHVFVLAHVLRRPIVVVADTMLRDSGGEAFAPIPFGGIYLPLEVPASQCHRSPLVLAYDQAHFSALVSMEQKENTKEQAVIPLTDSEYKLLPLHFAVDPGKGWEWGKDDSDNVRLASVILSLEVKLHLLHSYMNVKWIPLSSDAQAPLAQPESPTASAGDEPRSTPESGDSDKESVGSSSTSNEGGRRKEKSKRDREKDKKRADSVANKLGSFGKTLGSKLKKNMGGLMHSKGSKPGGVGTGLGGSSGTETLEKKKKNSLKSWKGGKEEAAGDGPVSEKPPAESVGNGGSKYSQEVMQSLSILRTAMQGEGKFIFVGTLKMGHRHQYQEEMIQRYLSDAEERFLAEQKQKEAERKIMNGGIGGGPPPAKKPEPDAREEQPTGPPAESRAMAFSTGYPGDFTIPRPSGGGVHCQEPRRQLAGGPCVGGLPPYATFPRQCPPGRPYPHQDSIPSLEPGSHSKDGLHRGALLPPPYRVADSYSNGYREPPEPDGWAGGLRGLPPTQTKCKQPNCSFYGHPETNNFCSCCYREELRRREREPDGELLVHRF
In short: as §1

PRPF8 = PRPF8 (UniProt Q6P2Q9)
In short: as §1

PSMD7 = target: T3, PSMD7 (UniProt P51665)
T3 sequence (whole entry): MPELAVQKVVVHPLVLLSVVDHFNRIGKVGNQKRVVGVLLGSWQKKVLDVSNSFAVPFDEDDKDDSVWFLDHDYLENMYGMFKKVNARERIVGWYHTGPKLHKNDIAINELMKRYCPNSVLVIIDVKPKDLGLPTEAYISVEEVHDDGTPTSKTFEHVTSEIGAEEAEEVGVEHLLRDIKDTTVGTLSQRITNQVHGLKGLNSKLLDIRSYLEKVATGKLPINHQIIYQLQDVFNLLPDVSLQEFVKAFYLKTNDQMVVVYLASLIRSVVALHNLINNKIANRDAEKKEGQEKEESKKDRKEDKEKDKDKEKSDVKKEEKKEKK
In short: as §1

UCHL1 = UCHL1 (UniProt P09936)
In short: as §1

UCHL3 = target: T4, UCHL3 (UniProt P15374)
T4 sequence (whole entry): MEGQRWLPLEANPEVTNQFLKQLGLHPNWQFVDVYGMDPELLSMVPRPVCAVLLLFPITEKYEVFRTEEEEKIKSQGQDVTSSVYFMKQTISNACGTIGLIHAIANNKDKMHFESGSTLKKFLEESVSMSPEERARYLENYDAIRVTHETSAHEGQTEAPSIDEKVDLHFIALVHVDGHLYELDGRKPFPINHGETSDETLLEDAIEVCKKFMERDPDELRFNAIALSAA
In short: as §1

UCHL5 = target: T5, UCHL5 (UniProt Q9Y5K5)
T5 sequence (whole entry): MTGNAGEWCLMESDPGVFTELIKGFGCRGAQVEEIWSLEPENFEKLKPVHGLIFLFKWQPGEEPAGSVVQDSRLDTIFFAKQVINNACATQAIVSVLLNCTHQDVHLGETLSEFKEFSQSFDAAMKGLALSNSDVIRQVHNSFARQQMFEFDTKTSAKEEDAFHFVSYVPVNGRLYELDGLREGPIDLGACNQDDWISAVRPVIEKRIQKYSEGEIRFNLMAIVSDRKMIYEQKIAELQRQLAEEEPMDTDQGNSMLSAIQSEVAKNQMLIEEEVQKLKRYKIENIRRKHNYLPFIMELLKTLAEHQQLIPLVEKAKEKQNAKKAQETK
In short: as §1

USP10 = USP10 (UniProt Q14694)
In short: as §1

USP15 = target: T6, USP15 (UniProt Q9Y4E8)
T6 sequence (whole entry): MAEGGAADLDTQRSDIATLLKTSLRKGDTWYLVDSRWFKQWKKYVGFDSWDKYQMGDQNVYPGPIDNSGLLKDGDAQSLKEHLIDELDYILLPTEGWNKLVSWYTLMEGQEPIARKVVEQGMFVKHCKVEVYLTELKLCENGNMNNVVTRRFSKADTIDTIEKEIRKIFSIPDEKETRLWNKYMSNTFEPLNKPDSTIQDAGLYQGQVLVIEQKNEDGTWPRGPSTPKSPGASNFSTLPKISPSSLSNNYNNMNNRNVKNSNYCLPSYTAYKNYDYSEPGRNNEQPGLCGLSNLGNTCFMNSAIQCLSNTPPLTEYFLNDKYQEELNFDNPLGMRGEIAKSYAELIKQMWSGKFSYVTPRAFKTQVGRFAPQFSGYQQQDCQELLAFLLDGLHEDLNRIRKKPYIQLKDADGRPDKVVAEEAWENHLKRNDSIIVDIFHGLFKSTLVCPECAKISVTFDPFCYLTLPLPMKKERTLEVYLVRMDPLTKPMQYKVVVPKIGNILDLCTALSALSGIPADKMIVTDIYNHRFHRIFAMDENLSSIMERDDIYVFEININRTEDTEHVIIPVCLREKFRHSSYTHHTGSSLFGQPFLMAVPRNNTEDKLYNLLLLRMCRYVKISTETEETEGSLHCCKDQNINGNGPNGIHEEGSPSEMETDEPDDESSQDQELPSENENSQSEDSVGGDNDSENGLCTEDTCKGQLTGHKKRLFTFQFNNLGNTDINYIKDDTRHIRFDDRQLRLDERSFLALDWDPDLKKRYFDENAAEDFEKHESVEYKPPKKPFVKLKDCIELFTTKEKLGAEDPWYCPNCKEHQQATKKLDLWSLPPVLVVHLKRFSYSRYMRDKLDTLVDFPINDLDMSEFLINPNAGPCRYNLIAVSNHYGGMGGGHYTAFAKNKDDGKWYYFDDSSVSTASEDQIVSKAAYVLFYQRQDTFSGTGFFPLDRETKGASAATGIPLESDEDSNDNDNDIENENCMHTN
In short: as §1

USP16 = USP16 (UniProt Q9Y5T5)
In short: as §1

Measured: log2 ratio of Biotin-Ahx-Ub-VS probe labelling

Sequence of UCHL1 (P09936 whole entry, looked up): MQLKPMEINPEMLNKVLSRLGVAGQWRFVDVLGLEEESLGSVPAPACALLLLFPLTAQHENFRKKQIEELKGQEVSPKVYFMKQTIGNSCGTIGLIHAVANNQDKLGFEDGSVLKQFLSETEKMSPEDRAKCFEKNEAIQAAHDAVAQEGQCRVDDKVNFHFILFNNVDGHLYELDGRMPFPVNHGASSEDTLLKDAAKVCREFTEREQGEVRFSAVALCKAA
Sequence of USP16 (Q9Y5T5 whole entry, looked up): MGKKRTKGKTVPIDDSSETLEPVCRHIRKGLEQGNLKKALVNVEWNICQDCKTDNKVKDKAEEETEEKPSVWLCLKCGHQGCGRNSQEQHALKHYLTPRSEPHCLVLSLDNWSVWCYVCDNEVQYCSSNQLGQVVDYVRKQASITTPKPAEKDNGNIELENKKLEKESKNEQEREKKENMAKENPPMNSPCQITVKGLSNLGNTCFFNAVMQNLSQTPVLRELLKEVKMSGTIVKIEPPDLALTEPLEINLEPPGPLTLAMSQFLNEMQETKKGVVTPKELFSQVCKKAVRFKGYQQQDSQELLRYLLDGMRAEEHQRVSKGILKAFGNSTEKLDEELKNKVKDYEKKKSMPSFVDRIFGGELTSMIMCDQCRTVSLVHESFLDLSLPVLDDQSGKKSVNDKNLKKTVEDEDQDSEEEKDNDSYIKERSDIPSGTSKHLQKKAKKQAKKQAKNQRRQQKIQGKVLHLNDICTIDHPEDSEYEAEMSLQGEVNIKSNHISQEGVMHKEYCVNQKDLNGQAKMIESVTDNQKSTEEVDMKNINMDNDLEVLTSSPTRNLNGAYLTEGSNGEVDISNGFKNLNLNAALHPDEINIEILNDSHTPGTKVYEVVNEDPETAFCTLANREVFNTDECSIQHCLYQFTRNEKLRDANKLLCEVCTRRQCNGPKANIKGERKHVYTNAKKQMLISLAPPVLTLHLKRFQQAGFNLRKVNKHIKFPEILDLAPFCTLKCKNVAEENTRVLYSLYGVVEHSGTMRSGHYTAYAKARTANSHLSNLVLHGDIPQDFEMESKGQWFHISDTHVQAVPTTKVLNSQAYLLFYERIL
Sequence of USP10 (Q14694 whole entry): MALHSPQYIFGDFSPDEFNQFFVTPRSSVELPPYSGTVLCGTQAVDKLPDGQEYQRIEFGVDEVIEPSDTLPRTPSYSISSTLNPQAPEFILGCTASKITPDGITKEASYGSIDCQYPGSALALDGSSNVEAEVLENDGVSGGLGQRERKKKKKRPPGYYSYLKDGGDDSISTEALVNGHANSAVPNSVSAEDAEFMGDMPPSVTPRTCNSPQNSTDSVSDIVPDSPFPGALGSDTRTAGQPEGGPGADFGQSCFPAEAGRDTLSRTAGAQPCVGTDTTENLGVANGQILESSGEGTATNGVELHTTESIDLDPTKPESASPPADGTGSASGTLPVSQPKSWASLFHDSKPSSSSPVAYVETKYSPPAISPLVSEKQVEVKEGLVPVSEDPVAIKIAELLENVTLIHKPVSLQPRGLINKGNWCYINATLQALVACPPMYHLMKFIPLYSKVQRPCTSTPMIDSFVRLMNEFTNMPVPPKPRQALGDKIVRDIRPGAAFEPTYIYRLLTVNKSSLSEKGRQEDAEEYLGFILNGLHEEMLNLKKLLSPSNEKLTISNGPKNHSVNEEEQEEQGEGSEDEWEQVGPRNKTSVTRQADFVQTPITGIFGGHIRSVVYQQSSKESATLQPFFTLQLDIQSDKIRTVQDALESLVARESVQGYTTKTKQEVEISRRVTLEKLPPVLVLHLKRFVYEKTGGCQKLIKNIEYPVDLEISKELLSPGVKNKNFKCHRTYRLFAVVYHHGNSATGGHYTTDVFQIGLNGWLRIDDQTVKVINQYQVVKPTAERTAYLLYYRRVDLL

O=C(CCl)N[C@H]1CC[C@@H](CO)CC1
active: OTUD7B -1.44 | UCHL1 -2.47
inactive: OTUD6B -0.662 | PRPF8 -0.24 | PSMD7 -0.201 | UCHL3 -0.884 | UCHL5 -0.9 | USP10 -0.226 | USP15 -0.938 | USP16 -0.292
